About 83,000 compounds went through this panel and 20% of them were active in at least one assay; those are over-represented in the sample as a whole.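 Plates (96-well) were seeded with cells, treated with compound at one concentration, and incubated for 48 hours before percent growth was determined.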 Activity calls are given as the source filed them. How the source made its calls: active means growth percent below 10; inactive means the rest.

The subject of the experiment is SNB-19 CNS. In words: NCI-60 one-dose screen, 48 h (100 = growth as untreated, 0 = no growth, -100 = all killed). To be noted: 10 µM unless noted.
Turning to `Cc1cc2c(-c3nc4ccccc4n3C)c(O)c(O)cc2c(O)c1-c1c(C)cc2c(-c3nc4ccccc4n3C)c(O)c(O)cc2c1O`, the growth was 15.4% (inactive).
To `COc1ccc2sc(-n3nc4nc5n(c(=O)c4c3N)-c3ccccc3Sc3ccccc3-5)nc2c1` belongs 79.7% (inactive); to `CC(=O)Nc1ccc(C(=O)/C=C/c2ccc(N(C)C)cc2)cc1`, 109% (inactive).
To `CCCC(=O)NNc1[nH]c(-c2ccc(OC)cc2)cc1C(=O)OCC` belongs 108% (inactive); to `O=C(/C(Br)=C/c1ccccc1)c1ccccc1`, 96.2% (inactive).
In the case of `C/C=C(/C)C(=O)OC1C=C(CO)C(=O)C(OC(=O)C(C)(O)C(C)Cl)C1C(C)C` (stereo not given), the growth was -1.69% (active).
To `CC([C@H]1CC=C2C3CCC4=C[C@@H](N(C)C)CC[C@]4(C)C3CC[C@@]21C)N(C)C` (stereo not given in full) belongs 79.7% (inactive); to `COc1ccc(/C=C2\SC(=O)N(Cc3cc(=O)oc4ccc(OC)cc34)C2=O)cc1`, 87% (inactive); to `CCCCCCCCCCCCCCCC[n+]1cccc(C#N)c1`, 26.4% (inactive).
For `COc1ccc2cnc(N)c(C#Cc3cc(C(=O)Nc4ccc(CN5CCN(C)CC5)c(C(F)(F)F)c4)cnc3C)c2c1`, the growth is 80.5% (inactive).
Regarding `CCCCCc1ccnc(CC(=O)c2ccc(OC)cc2)c1`, the growth was 97.8% (inactive).
Consider `CCCCCCCCCCCCCCCCCC1=NCCN1CS(=O)(=O)O`, for which the growth is 80.4% (inactive).
To `COc1ccc(OC)c(Cn2cc3c(c2)-c2oncc2CC3)c1` belongs 50.6% (inactive).
Turning to `CC1Cc2cc(F)ccc2-n2cccc21` (stereo not given), the growth is 121% (inactive).
Regarding `CC/C(=N\Nc1nc2ccccc2n1C)c1ccccn1`, the growth is 18.8% (inactive).
With `O=C(CN1C(=O)NC(c2ccccc2)(c2ccccc2)C1=O)c1ccc(N2CCCC2)cc1` the figure was 90.7% (inactive).
To `COc1ccc(-c2nc(N)n(C(=S)Nc3ccccc3)n2)cc1` belongs 99.5% (inactive).
To `Cc1sc(NC(=O)c2ccc(C(C)(C)C)cc2)c(C(=O)O)c1C` belongs 51% (inactive).
Consider `C#CCCCCCCC[C@@H]1OC(=O)[C@H]([C@@H](C)CC)NC(=O)[C@H]([C@@H](C)CC)NC(=O)CC(=O)[C@@H]1C`, for which the growth is 97.7% (inactive).
With `CCOC1=C(Cl)C(=O)C(OCC)=C(Cl)C1=O` the figure was 96.3% (inactive); with `Cc1ccc(CC(=O)O)c(C)c1`, 102% (inactive); with `O=C1C(=O)c2ccccc2C(O)=C1CCCc1ccc(Oc2ccccc2)cc1`, 62% (inactive).
To `CCOc1ccc2nc3ccc(Cl)cc3nc2c1` belongs 97.7% (inactive); to `CC[n+]1c(C)ccc2cc(C)ccc21`, 92.7% (inactive).
For `COC(=O)/C(Br)=C/c1c[nH]c2ccc(Br)cc12`, the growth is 88.7% (inactive).
Regarding `CC(=O)c1ccc2c(c1)c1ccccc1n2C`, the growth is 90.8% (inactive).
With `Cc1ccc([C@@H]2C[C@H](O)Cc3ccccc3N2)s1` the figure was 120% (inactive).
`COC(=O)/C=C/c1cc(O)c2oc(-c3ccc(O)c(O)c3)c(C(=O)OC)c2c1`: the growth was 31.7% (inactive).
As to `CCc1c(C)c2ccc(OCC(=O)N=Nc3c(O)[nH]c4ccccc34)c(C)c2oc1=O`, the growth is 19.2% (inactive).
Consider `CC1=C(C)C[C@]2(C(=O)O[C@H]3CCCC[C@@H]32)[S@](=O)C1`, for which the growth was 105% (inactive).
Take `CCOC(=O)C1=NN(c2ccccc2)C2=NC(=O)/C(=C\c3cn(-c4ccccc4)nc3-c3cc4ccccc4o3)C(=O)N12`: the growth is 89.5% (inactive).
With `COc1cc2c(/C=C3\C(=O)Nc4ccc(Br)cc43)c(Cl)n(C)c2cc1C` the figure was 24% (inactive).
To `COc1cc2c(cc1OC)C(Cc1cc(OC)c(OC)cc1[N+](=O)[O-])=NCC2` belongs 94.3% (inactive); to `COc1ccc(-c2nc(SCC(C)C)nc(Nc3ccc([N+](=O)[O-])cc3)c2C#N)cc1`, 88.4% (inactive); to `O=C(/C=C/c1c[nH]c2ccccc12)c1cc2ccccc2o1`, 96.2% (inactive).
With `O=C(CBr)OCc1ccc([N+](=O)[O-])o1` the figure was 104% (inactive); with `C/C=C(/C)C(=O)OC1C=C(CO)C(=O)C(OC(=O)C2(C)OC2C)C1C(C)C` (stereo not given), 12.1% (inactive).
`O=C(Nc1ccc(Cl)c(Cl)c1)O/N=C\c1c(Cl)ccc([N+](=O)[O-])c1Cl`: the growth is 49.5% (inactive).
To `Oc1ccc(CN(Cc2ccc(C(F)(F)F)cc2)Cc2ccc(O)c3ncccc23)c2cccnc12` belongs 30.8% (inactive); to `COc1cc(-c2nc(/C=C3/C(=O)Nc4ccccc43)c3ccccn23)cc(OC)c1OC`, 90.7% (inactive).

For the origin of these results see PubChem BioAssay (NCI).
